Unmarked numbers belong to inactive results. For part of these data: Potency and affinity values are given separately. Calls of active or inactive are those of the source. Unless noted, how the calls were made is not given here.

A short description of assay [1]: antimalarial activity against Dd2 strain (AID 2302;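 active means growth inhibition above 50% at the single 2 µM test dose, taken to imply half-maximal potency below 2 µM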;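 further: 0% = DMSO untreated growth and 100% = chloroquine plus artemisinin killed control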). The settings on record: P. falciparum Dd2 in RBCs, LDH growth readout, 72 h; at 2 µM; active compounds read high.
A short description of assay [2]: human hepatoma cell viability loss – ATP luminescence, cytotoxicity control for P. falciparum antimalarial project, primary screen (AID 2303;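 active means inhibition above 50%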;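 further: 0% = DMSO wells and 100% = digitonin-killed cells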). The settings on record: HepG2 viability, 24-48 h, at 10 µM, active compounds read high.
Assay [3] deals with L-lactate dehydrogenase (Plasmodium falciparum (isolate CDC / Honduras)) (UniProt Q27743). As to the kind of experiment: PfLDH activity inhibition – cell lysate, 3D7 strain, counter-screen for P. falciparum growth inhibition project (AID 2304).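 Further: 0% = vehicle and 100% = reference inhibitor.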 Conditions: P. falciparum 3D7 crude extract, LDH APAD/NBT absorbance; at 2 µM; active compounds read high.
Assay [4] is described as follows: inhibition of 3D7 malaria parasite growth – strain 3D7 (AID 2306).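 Further: 0% = DMSO wells and 100% = chloroquine plus artemisinin control wells.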 Conditions: P. falciparum 3D7 erythrocytic growth, LDH absorbance, 72 h; at 2 µM; active compounds read high.
For assay [5], the target named is Calcium-dependent protein kinase 1 (Plasmodium falciparum (isolate 3D7)) (UniProt P62344). As to the kind of experiment: PfCDPK1 kinase inhibitors, biochemical, TCAMS library (AID 1159585; cut-off not given, nearly all actives have IC50 up to about 0.98 µM;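 further: inhibitors leave more ATP so luminescence rises with inhibition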). Conditions: recombinant PfCDPK1, Kinase-Glo ATP depletion luminescence.
For assay [6], the target named is Plasmodium falciparum protein kinase 6 (PK6, PF3D7_1337100) (UniProt Q8IDW1). As to the kind of experiment: PfPK6 kinase inhibitors, biochemical, TCAMS library (AID 1159586). Conditions: recombinant PfPK6, Kinase-Glo ATP depletion luminescence.
Assay [7] concerns the target Protein kinase 7 (PK7), Plasmodium falciparum 3D7 (PF3D7_0213400) (UniProt Q7YTF7). The assay can be described thus: inhibition of Plasmodium PK7 catalytic activity – biochemical, TCAMS antimalarial set, Kinase-Glo luminescence (AID 1159587). The settings on record: recombinant PfPK7, Kinase-Glo ATP depletion luminescence.
Assay [8] concerns the target Calcium-dependent protein kinase 4 (Plasmodium falciparum (isolate 3D7)) (UniProt Q8IBS5). As to the kind of experiment: PfCDPK4 kinase inhibitors, biochemical, TCAMS library (AID 1159588; cut-off not given, nearly all actives have IC50 up to about 0.91 µM). Conditions: recombinant PfCDPK4, Kinase-Glo ATP depletion luminescence.

Chain of Calcium-dependent protein kinase 4 (Plasmodium falciparum (isolate 3D7)) (Q8IBS5 whole entry, looked up): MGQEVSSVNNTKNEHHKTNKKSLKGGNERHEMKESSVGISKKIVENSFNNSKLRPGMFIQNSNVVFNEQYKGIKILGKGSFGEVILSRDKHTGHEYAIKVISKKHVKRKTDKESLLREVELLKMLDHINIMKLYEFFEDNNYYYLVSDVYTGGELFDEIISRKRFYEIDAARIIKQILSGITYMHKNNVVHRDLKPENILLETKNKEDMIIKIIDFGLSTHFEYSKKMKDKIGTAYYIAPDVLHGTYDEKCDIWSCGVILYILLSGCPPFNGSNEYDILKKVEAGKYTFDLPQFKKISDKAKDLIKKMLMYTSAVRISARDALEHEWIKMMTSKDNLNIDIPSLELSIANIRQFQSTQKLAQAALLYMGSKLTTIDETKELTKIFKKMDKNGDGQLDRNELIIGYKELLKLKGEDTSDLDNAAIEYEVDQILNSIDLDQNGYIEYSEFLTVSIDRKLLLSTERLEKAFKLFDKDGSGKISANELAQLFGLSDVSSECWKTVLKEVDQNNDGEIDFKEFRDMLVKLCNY
Chain of Plasmodium falciparum protein kinase 6 (PK6, PF3D7_1337100) (Q8IDW1 1-305): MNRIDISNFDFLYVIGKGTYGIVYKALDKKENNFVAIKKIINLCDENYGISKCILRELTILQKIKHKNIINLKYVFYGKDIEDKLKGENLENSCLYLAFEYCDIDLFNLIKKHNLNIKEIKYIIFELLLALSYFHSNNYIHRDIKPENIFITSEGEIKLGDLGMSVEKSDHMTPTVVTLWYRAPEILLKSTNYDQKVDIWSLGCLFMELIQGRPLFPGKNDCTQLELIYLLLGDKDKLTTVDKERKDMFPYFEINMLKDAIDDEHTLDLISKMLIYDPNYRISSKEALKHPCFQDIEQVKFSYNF
Chain of Protein kinase 7 (PK7), Plasmodium falciparum 3D7 (PF3D7_0213400) (Q7YTF7 1-343): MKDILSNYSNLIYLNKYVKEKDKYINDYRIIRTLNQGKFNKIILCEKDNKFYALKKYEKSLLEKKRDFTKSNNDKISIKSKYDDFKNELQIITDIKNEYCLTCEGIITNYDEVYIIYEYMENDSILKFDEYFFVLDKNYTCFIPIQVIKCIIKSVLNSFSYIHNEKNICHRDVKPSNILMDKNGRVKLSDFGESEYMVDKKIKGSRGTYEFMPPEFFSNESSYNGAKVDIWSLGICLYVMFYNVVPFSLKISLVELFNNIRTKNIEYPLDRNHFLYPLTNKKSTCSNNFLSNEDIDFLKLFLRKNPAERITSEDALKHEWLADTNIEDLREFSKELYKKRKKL
Chain of L-lactate dehydrogenase (Plasmodium falciparum (isolate CDC / Honduras)) (Q27743 whole entry, looked up): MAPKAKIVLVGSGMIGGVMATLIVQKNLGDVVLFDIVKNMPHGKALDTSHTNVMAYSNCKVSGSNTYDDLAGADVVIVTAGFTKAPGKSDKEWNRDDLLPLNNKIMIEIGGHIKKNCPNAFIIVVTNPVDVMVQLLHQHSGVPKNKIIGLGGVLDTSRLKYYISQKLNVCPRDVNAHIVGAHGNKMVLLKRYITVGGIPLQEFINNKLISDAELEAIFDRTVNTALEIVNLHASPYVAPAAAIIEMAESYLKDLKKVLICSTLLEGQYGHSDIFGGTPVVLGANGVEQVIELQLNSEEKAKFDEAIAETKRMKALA
Chain of Calcium-dependent protein kinase 1 (Plasmodium falciparum (isolate 3D7)) (P62344 whole entry, looked up): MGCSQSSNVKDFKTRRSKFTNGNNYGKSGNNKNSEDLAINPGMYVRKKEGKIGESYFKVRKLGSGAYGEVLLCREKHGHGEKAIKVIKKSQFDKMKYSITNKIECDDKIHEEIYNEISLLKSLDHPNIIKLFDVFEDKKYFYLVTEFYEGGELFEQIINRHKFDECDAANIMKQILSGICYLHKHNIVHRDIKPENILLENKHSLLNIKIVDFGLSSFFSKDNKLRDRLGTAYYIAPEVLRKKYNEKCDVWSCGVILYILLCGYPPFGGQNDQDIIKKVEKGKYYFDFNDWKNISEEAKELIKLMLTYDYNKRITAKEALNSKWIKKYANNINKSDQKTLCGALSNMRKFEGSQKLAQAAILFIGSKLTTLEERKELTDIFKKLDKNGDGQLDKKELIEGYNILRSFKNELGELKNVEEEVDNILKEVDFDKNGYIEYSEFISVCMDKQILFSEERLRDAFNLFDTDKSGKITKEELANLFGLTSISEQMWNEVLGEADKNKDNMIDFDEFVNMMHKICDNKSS

Turning to `Cc1nc(-c2cccc(C(F)(F)F)c2)n2nc(Nc3ccc(OCCN4CCCC4)cc3)ncc12`, the figures for the growth inhibition in assay [1] and in assay [4] were 29% and 99% (active), respectively. Also, the inhibition is 30% in assay [2] and -3% in assay [3]. The result in assay [5], in assay [6], in assay [7] and in assay [8] was inactive.

As to `Cc1cccc2[nH]c(-c3ccc(-c4cccc(CNCCCNS(C)(=O)=O)c4)cc3)nc12`, the growth inhibition in assay [1] was 5%; in assay [4] it was 99% (active). For the same molecule, the inhibition in assay [2] is 5%; in assay [3], 2%. Moreover, the result in assay [5], in assay [6], in assay [7] and in assay [8] was inactive.

In the case of `Fc1cccc(Cn2ncc3cc(Nc4ncnc5sc(C#Cc6ncc[nH]6)cc45)ccc32)c1`, the growth inhibition is 30% in assay [1] and 101% (active) in assay [4]. The inhibition in assay [2] is 31%; in assay [3], 0%. Moreover, the outcome in assay [5], in assay [6], in assay [7] and in assay [8] was inactive.

For `O=C(NCCCCCN1CCC(c2c[nH]c3ccccc23)CC1)Nc1cccc(Cl)c1`, the growth inhibition in assay [1] is 0%; in assay [4], 86% (active). Moreover, the inhibition in assay [2] is 36%; in assay [3], -1%. In addition, the outcome in assay [5], in assay [6], in assay [7] and in assay [8] was inactive.

`CON(CCCN(C)C)C(=N)N`: the growth inhibition in assay [1] is -4%; in assay [4], 92% (active). Moreover, the inhibition in assay [2] is 3%; in assay [3] it was 1%. For the same molecule, the result in assay [5], in assay [6], in assay [7] and in assay [8] was inactive.

For `Cc1cc(C(=O)Nc2ccc(C)c(-c3nc(N(C(=O)c4ccc(F)c(C)c4)C4CCNCC4)nc4c3ccc(=O)n4-c3c(F)cccc3F)c2)ccc1F`, the growth inhibition in assay [1] and in assay [4] was 99% (active) each time. Besides, the inhibition in assay [2] is 4%; in assay [3], -3%. For the same molecule, the outcome in assay [5], in assay [6], in assay [7] and in assay [8] was inactive.

Regarding `CCc1nc2ccc(C(=O)OC)nc2n1Cc1ccc2oc(-c3ccccc3N)c(Br)c2c1`, the results for the growth inhibition in assay [1] and in assay [4] were 75% (active) and 93% (active), respectively. Besides, the inhibition is 8% in assay [2] and -2% in assay [3]. The result in assay [5], in assay [6], in assay [7] and in assay [8] was inactive.

Take `CSc1cccc(Nc2nc3ccc(S(=O)(=O)NCC(C)C)cc3n2C(C)C(C)C)c1` (centres undefined): the growth inhibition was 91% (active) in assay [1] and 93% (active) in assay [4]. Besides, the values for the inhibition in assay [2] and in assay [3] were 3% and -2%, respectively. Besides, the result in assay [5], in assay [6], in assay [7] and in assay [8] was inactive.

For the molecule `O=C(CC(=O)C(F)(F)F)c1ccc2c(c1)OCO2`, the growth inhibition is 0% in assay [1] and 96% (active) in assay [4]. Also, the results for the inhibition in assay [2] and in assay [3] were 44% and 0%, respectively. Moreover, the outcome in assay [5], in assay [6], in assay [7] and in assay [8] was inactive.

As for `CCc1cc(C(=O)c2cccc(C)c2)c(NC(=O)CN2CCN(C(=O)c3ccco3)CC2)s1`, the growth inhibition in assay [1] was 85% (active); in assay [4] it was 91% (active). Further, the figures for the inhibition in assay [2] and in assay [3] were -13% and -5%, respectively. The result in assay [5], in assay [6], in assay [7] and in assay [8] was inactive.

Turning to `CCN(CC)CC(O)CNc1c2ccc([N+](=O)[O-])cc2nc2cc(OC)c(OC)cc12` (centres undefined), the growth inhibition in assay [1] and in assay [4] was 100% (active) each time. The inhibition was 78% (active) in assay [2] and -4% in assay [3]. Moreover, the result in assay [5], in assay [6], in assay [7] and in assay [8] was inactive.

Consider `CCCN1CCN(Cc2ccc(-c3ccc(-c4nc5ccccc5[nH]4)s3)cc2)CC1`, for which the growth inhibition in assay [1] is 93% (active); in assay [4] it was 103% (active). In addition, the inhibition in assay [2] is 29%; in assay [3], 5%. The result in assay [5], in assay [6], in assay [7] and in assay [8] was inactive.

On to `O=S(=O)(NCCN1CCCC1)c1ccc(-c2ccccc2CNC2Cc3ccccc3C2)cc1`, for which the growth inhibition was 67% (active) in assay [1] and 95% (active) in assay [4]. The inhibition in assay [2] is 19%; in assay [3], -9%. For the same molecule, the result in assay [5], in assay [6], in assay [7] and in assay [8] was inactive.

On to `Cc1c(C)c2c(c(C)c1O)CC[C@](C)(C(=O)N1CCC(CCN3CCC(c4c[nH]c5ccccc45)CC3)CC1)O2`, for which the growth inhibition in assay [1] is 74% (active); in assay [4], 99% (active). The figures for the inhibition in assay [2] and in assay [3] were 31% and 0%, respectively. The outcome in assay [5], in assay [6], in assay [7] and in assay [8] was inactive.

Consider `O=C1Nc2cccc3c2C1(CCCCN1CCC(c2c(-c4ccc(F)cc4)[nH]c4ccccc24)CC1)CCC3` (centres undefined), for which the growth inhibition in assay [1] is 28%; in assay [4], 91% (active). The values for the inhibition in assay [2] and in assay [3] were 25% and -4%, respectively. For the same molecule, the result in assay [5], in assay [6], in assay [7] and in assay [8] was inactive.

Regarding `CC(COc1ccc2c(c1)OC(C)(C)CC2c1ccccc1)NCC(O)c1cccc(Cl)c1` (centres undefined), the growth inhibition in assay [1] is 96% (active); in assay [4] it was 98% (active). In addition, the values for the inhibition in assay [2] and in assay [3] were 1% and 3%, respectively. The outcome in assay [5], in assay [6], in assay [7] and in assay [8] was inactive.

Regarding `Fc1ccc2nc(-c3ccc(-c4ccc(CNCC5CCCO5)cc4)s3)[nH]c2c1` (centres undefined), the figures for the growth inhibition in assay [1] and in assay [4] were 99% (active) and 100% (active), respectively. Besides, the inhibition in assay [2] was 30%; in assay [3] it was -2%. Besides, the result in assay [5], in assay [6], in assay [7] and in assay [8] was inactive.

In the case of `CC(=O)N(C)C1CCN(Cc2cccc(-c3ccc(-c4nc5ccc(F)cc5[nH]4)cc3)c2)C1` (centres undefined), the growth inhibition is 19% in assay [1] and 92% (active) in assay [4]. The values for the inhibition in assay [2] and in assay [3] were 24% and 0%, respectively. In addition, the result in assay [5], in assay [6], in assay [7] and in assay [8] was inactive.

For the origin of these results see PubChem BioAssay.
